Compound activity (PubChem)
In the library only some 21% were active in any assay of this set; here they are far more common.
DT40 TDP1 CPT = DT40-hTDP1 cell growth loss with CPT. chicken DT40 Tdp1-/-;hTDP1 cells + 20 nM CPT, ATP luminescence, 48 h. Potency, µM (top dose mostly 46.2 µM), without a hit: at the top dose activity change, negative = growth inhibition, usual class: inhibitors. hit rate 12% among 420,000; note: potency is the fitted concentration of half-maximal effect; nearly all actives have a fitted effect of over 55% in size
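Chicken DT40 Tdp1-/- cells complemented with human TDP1, 400 cells/well, exposed to compounds plus 20 nM camptothecin for at least 48 h at 37 C; viability read as ATP content by CellTiter-Glo luminescence.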
IL1B secr inh = inhibitors of inflammasome signaling (IL-1 beta secretion); THP-1 LPS/ATP IL-1B secretion, AlphaLISA, 16 h; stronger effect = lower value; activity change, % at 57.5 µM; hit rate 4.7% among 360,000; in the data active = activity change below about -50%; inconclusive = mostly about -30% to -49%
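Secreted IL-1B measured by AlphaLISA bead assay after 16 h compound exposure of THP-1 cells; compounds (final up to 57.5 uM) added 1 h before LPS (250 ng/mL) and ATP (1.25 mM) stimulation; lower signal means less secretion.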
DT40 TDP1 no CPT = qHTS for Inhibitors of human tyrosyl-DNA phosphodiesterase 1 (TDP1): qHTS in cells in absence of CPT | AID 686978, 2013 | DT40 Tdp1-/- hTDP1 cells, no CPT, ATP luminescence, 48 h | hit rate 15% among 420,000 | Potency, µM (series often up to 46.2 µM), for the others: at the top dose activity change, negative = growth inhibition, actives largely listed as inhibitors; note: potency is the fitted concentration of half-maximal effect; nearly all actives have a fitted effect of over 55% in size
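Seeded 400 DT40-hTDP1 cells/well (vehicle DMSO, no 20 nM CPT); pinned compounds; ≥48 hr at 37 °C; CellTiter-Glo luminescence as viability measure.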
Gal4-VP16 FLuc = Gal4-VP16 reporter inhibition counter-screen | Drosophila S2 Gal4-VP16 UAS-luciferase, luminescence, 20 h | Potency, µM (doses to about 53.6 µM), inactives show top-dose activity, negative = inhibition, usual class: inhibitors | hit rate 3.5% among 310,000;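 note: Gal4-VP16 expression switched on by copper sulfate through the metallothionein promoter; potency is the fitted concentration of half-maximal effect; nearly all actives have a fitted effect of over 50% in size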
ELG1 repair inh = inhibitors of ELG1-dependent DNA repair in HEK293T cells; Potency, µM (series often up to 46.1 µM), without a hit: top-dose activity change, negative = inhibition, hits mostly inhibitors; HEK293T ELG1-luciferase reporter, luminescence, 16 h; DNA damage induced by 5-fluorouridine; hit rate 2.3% among 330,000; note: potency is the fitted concentration of half-maximal effect; nearly all actives have a fitted effect of over 55% in size
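HEK293T cells expressing luciferase-tagged ELG1 (2,000/well) received 5-Fluorouridine plus compound or DMSO for 16 hr at 37 °C. Luciferase was read by ONE-Glo luminescence after 30 min at room temperature.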
RORgamma inh = blocks mouse ROR gamma transcriptional activity. P51450. Drosophila S2 Gal4-RORgamma UAS-luciferase reporter, 20 h. Potency, µM (titrated, usually from 53.6 µM), without a hit: top-dose activity change, negative = inhibition, hits mostly inhibitors. hit rate 5.4% among 310,000; note: potency is the fitted concentration of half-maximal effect; nearly all actives have a fitted effect of over 60% in size
Target sequence (P51450 whole entry, looked up, the tested form may be a part): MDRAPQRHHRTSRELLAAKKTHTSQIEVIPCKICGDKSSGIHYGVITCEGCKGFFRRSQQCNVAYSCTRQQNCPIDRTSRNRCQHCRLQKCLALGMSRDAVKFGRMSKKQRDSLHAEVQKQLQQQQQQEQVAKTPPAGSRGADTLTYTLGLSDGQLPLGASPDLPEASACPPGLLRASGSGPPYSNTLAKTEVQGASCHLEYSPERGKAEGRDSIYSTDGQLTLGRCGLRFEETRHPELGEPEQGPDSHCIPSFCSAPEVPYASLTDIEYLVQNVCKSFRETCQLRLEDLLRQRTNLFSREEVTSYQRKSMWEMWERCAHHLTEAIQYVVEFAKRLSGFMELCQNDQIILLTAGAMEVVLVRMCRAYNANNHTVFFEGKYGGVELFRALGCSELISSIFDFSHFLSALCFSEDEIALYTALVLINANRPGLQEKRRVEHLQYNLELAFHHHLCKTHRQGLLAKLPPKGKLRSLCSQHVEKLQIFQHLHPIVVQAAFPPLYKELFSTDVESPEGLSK
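A Gal4/UAS one-hybrid system in insect cells: metallothionein-promoter Gal4–ROR gamma fusion plus Photinus luciferase reporter. Copper sulfate 700 uM final, 20 hr ambient incubation, luminescent detection after 10 min with reagent.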
Active calls of the source: *; ? = inconclusive; . = no result shown; [ ] = another dose, or the depositor's remark. Unless noted, calls come from the whole dose curve; as a rule, active = well fitted curve in the direction sought with a large enough effect; inconclusive = small, poorly fitted or top-dose-only effect, or another doubt; inactive = no such curve, though single readings can be large; an effect the other way counts as inactive or inconclusive. % is set by controls: 0 for no effect and ±100 for the full control effect.

SMILES	DT40 TDP1 CPT	IL1B secr inh	DT40 TDP1 no CPT	Gal4-VP16 FLuc	ELG1 repair inh	RORgamma inh
CC(=O)c1ccc(C(=O)N2CCc3c(cnc(C)c3CNC(=O)c3ccc4c(c3)OCO4)C2)s1	1.3%[9.04 µM]	.	-28.8%	.	.	.
CCN(CC)c1ccc(/C=N/NC(=O)Cc2cccs2)c(O)c1	4.61µM*	66.0	5.17µM*	0.562µM*	19.2%	0.178µM*
C/C(=N/Nc1ccc(C(=O)c2c(C)cc3ccccn23)cc1[N+](=O)[O-])c1ccc(O)cc1	18.4µM*	-3.6	?	.	.	.
CC(C)(C)n1nnnc1C(c1cccnc1)N1CCN(C2CCCCC2)CC1 (stereo unspecified)	-1.2%	8.5	2.0%	-1.2%	8.5%	-23.5%
N#C/C(=C\c1ccc(-c2ccccc2)cc1)c1nc(-c2ccco2)cs1	-19.0%	0.1	-27.6%	4.3%	?	1.0%
Cc1cccc(-n2ncc3c(=O)[nH]c(SCC(=O)NCCC4=CCCCC4)nc32)c1	0.6%	14.5	18.8%	.	8.4%	.
COC(=O)[C@H](Cc1ccccc1)[C@@H](C)OS(N)(=O)=O	0.7%	6.2	-11.5%	2.8%	18.8%	1.4%
C/C(=N\OCc1nc2ccccc2c(=O)n1/N=C/c1cc([N+](=O)[O-])ccc1O)c1ccccc1	-29.7%	64.8	?	?	?	10µM*
CCc1ccccc1NC(=O)CCNS(=O)(=O)c1ccc2c(c1)CCN2C(=O)C1CC1	?	.	18.4µM*	.	.	.
O=C(CSc1ccccn1)Nc1ccc(F)c([N+](=O)[O-])c1	?	-76.2*	?	0.3%	7.0%	43.7%
COc1cccc(NC(=O)C2(C)CCN2Cc2ccc(OC)c3ccccc23)c1 (stereo unspecified)	?	-17.2	-75.0%	.	.	.
COC(=O)c1ccc(NC(=S)N2CCN(Cc3ccc(Cl)cc3)CC2)cc1	?	14.3	16.4µM*	-27.0%	?	?
CC1=C(C(=O)OC(C)C)C(/C=C/c2ccccc2)NC(=O)N1 (stereo unspecified)	6.0%	4.6	-5.1%	-0.5%	?	0.5%[10 µM]
O=C(Nc1cccc(-c2csc(Nc3ccccc3)n2)c1)c1cc([N+](=O)[O-])cc(C(F)(F)F)c1	?	-22.0	?	1.1%	-13.7%	?
O=C(Nc1ncccc1O)c1ccc(OCC2CCCO2)cc1 (stereo unspecified)	?	107.1	-25.3%	?	?	10µM*
C/C(=N\NC(=O)c1cc(-c2ccccc2C)nc2ccccc12)c1cccnc1	?	-3.8	?	-9.0%	3.9%	?
CC1=C(C(=O)Nc2ccc(C)cc2C)C(c2ccc(C(=O)O)cc2)n2nc(SCc3ccccc3)nc2N1 (stereo unspecified)	-3.4%	.	-2.9%	.	.	.
O=C(CN1CCN(CC(=O)Nc2ccccc2Cl)CC1)Nc1ccc2c(c1)OCCO2	?	-8.4	23.1µM*	-5.8%	?	12.6%
CCNC1=C(Cl)C(=O)c2ccccc2C1=O	18.4µM*	15.1	23.1µM*	-3.2%	-14.3%	?
Cn1c(/C(C#N)=C/c2ccc(C(F)(F)F)cc2)nc2ccccc21	20.6µM*	.	13µM*	.	.	.
Cc1cc(NC(=O)c2ccc(Cl)cc2)n(CCOC(=O)c2ccc(Cl)cc2)n1	?	-1.2	?	15.8µM*	-13.7%	?
COc1ccc(C)cc1Nc1n[n+](-c2ccccc2)c(-c2cc([N+](=O)[O-])cc(OC)c2O)s1	20.6µM*	7.0	?	-2.6%	6.5%	-5.0%
CCCCCC(=O)N1C[C@@H](O)[C@H](n2cc(COC(=O)c3ccccc3)nn2)C[C@@H]1c1ccccc1	?	2.2	?	.	.	.
CCN(CC)C(=O)c1sc2c(c1C)c(=O)n(Cc1ccccc1)c(=O)n2Cc1c(C)cc(C)cc1C	?	.	20.6µM*	.	.	.
Cc1ccc(S(=O)(=O)Nc2ccc3c(c2)C(=O)N([C@@H](C)CO)C[C@@H](C)[C@@H](CN(C)C(=O)NC2CCCCC2)OCCCC[C@H](C)O3)cc1	0.3%	-16.1	-16.5%	.	.	.
SMILES	DT40 TDP1 CPT	IL1B secr inh	DT40 TDP1 no CPT	Gal4-VP16 FLuc	ELG1 repair inh	RORgamma inh
C[C@@H](C(=O)Nc1ccc2ccccc2c1)[C@H]1C[C@]1(C)[C@H](N)c1ccccc1	.	.	.	19.1%	.	1.7%
CCCn1c(NC(=O)c2cccc(S(=O)(=O)N3CCCC3)c2)nc2ccccc21	23.1µM*	-91.6*	13µM*	6.31µM*	8.2µM*	2.82µM*
CC(=O)Nc1ccc(OCc2ccc(S(=O)(=O)Cc3ccccc3)cc2)cc1	-10.3%	13.3	?	5.9%	-6.6%	0.4%
O=C(Nc1ccc(F)cc1)Nc1nnc(-c2ccncc2)s1	?	2.3	20.6µM*	5.8%	?	12.0%
C/C(=N\Nc1cc(C)nc(NCc2ccccc2)n1)c1ccc([N+](=O)[O-])cc1	13µM*	0.0	9.2µM*	-4.6%	?	7.8%
COc1c(C)cc(S(=O)(=O)NCc2ccccn2)c(C)c1C	9.2%	22.6	12.0%	-9.8%	?	-15.3%
COc1ccc(N2CCN(CCCNC(=O)c3nnc(Cc4ccc(F)cc4)o3)CC2)cc1	16.4µM*	.	?	.	.	.
Cc1cccc(C)c1NC(=O)C1=C(O)c2sccc2N(C)S1(=O)=O	13.2%	17.2	-14.3%	5.7%	-3.4%	3.2%
O=C(NN1CCOCC1)c1cc(-c2ccncc2)nc2ccccc12	-7.4%	16.1	-28.6%	8.6%	3.8%	-26.0%
CSc1ccc(C(=O)C2CCCN(Cc3cccc4nccnc34)C2)cc1 (stereo unspecified)	14.6µM*	-19.9	?	-3.7%	-16.6%	-23.2%
CCCCCN(C(=O)CCC(=O)OCc1ccccc1Cl)c1c(N)n(CCCC)c(=O)[nH]c1=O	?	0.0	-18.2%	6.4%	6.3%	27.2%
CC(CC(=O)Nc1nc2ccccc2[nH]1)c1ccccc1 (stereo unspecified)	?	-13.9	?	4.47µM*	?	?
COCC(=O)N1CCC2(CC1)CCN(c1ccccc1)CC2	-3.5%	.	-10.3%	14.5%	.	0.7%
CCOc1ccc(S(=O)(=O)Nc2ccc3c(c2)n(C)c(=O)n3C)cc1	?	12.8	7.31µM*	0.1µM*	1.8%	?
Cc1sc(NC(=O)/C=C/c2ccc3c(c2)OCO3)nc1-c1ccccc1	14.6µM*	-22.3	16.4µM*	-11.0%	8.2µM*	9.8%
CCCCOc1ccc(C(=O)NCC(=O)NC2CC2)cc1	0.7%	13.9	1.3%	.	10.0%	.
